The structures appear in SMILES notation. Out of some 400,000 compounds screened, about 2,100 (0.53%) were called active. Not shown: some 14% with an inconclusive outcome. How the calls were made is not given here. The sample as a whole holds a higher share of actives than the screen did.

For the assay, the target named is Ataxin-2 (Homo sapiens) (UniProt Q99700). Put plainly: qHTS for Inhibitors of ATXN expression. The class given is functional.
Chain of Ataxin-2 (Homo sapiens) (Q99700 whole entry): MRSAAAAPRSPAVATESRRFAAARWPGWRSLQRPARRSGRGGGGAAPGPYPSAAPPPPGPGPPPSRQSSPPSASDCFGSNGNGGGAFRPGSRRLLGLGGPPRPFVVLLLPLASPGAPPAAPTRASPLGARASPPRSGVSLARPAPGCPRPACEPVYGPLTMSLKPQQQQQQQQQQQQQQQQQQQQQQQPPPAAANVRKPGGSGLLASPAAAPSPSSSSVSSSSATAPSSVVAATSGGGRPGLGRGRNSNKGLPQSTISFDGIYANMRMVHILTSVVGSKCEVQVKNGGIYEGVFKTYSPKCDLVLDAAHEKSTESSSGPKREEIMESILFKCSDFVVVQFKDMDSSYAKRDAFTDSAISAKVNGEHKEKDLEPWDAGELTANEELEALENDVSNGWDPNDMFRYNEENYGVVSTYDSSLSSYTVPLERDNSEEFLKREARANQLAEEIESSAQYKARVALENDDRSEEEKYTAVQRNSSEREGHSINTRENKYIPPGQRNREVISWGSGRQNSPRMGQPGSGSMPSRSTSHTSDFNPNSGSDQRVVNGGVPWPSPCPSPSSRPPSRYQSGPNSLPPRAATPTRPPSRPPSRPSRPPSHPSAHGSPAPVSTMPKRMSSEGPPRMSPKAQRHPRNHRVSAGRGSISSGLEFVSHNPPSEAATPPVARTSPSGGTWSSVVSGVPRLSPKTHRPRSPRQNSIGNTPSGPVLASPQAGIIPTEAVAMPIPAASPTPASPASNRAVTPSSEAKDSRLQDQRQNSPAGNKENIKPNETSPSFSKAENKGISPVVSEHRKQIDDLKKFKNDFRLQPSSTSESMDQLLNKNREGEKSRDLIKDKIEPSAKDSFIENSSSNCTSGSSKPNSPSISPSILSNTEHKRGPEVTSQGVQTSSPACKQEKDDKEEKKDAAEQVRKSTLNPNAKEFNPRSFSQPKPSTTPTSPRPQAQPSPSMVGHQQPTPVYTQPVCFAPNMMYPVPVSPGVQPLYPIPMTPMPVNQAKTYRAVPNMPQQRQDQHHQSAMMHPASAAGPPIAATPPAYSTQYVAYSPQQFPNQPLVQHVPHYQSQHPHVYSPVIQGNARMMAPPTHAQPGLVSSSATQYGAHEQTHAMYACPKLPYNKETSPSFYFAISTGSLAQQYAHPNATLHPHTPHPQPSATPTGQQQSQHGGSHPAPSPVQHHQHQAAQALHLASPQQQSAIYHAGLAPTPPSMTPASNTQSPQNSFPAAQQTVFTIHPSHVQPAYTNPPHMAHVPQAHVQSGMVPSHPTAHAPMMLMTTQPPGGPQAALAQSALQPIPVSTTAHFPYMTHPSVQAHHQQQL
With `CC(=O)Nc1ccc(S(=O)(=O)[N-]c2nc3ccccc3nc2-[n+]2ccc(NC(=O)c3ccc(F)cc3)cc2)cc1`, the Potency entry is “inactive”. For `COCCn1c(SC2CCCCC2=O)nnc1-c1ccncc1` (stereo not given), the Potency result was “inactive”.

For the molecule `O=C(O)C(=O)/C(=C\c1ccc(Cl)cc1)c1ccc2ccccc2n1`, the Potency result is “inactive”. For the molecule `COc1ccc2sc(N(CCCN(C)C)C(=O)c3ccc(S(=O)(=O)N4CCCc5ccccc54)cc3)nc2c1`, the Potency was 39.8 µM (active). As for `O=C(Nc1ccccc1)N(C1=NCCC1)c1ccccc1`, the entry is “inactive”. Take `CCc1ccc2nc3nc(C)cc(C)c3c(N)c2c1`: the Potency entry was “inactive”. As for `CCOc1ccc(N2CC(C(=O)Nc3ccc(S(=O)(=O)NCC4CCCO4)cc3)CC2=O)cc1` (stereo not given), the entry is “inactive”; as for `Cc1ccc(C2=CC(c3ccccc3)n3ncnc3N2)cc1` (stereo not given), “inactive”.

In the case of `COc1ccc(-n2c(=O)c(CCC(=O)NCCc3ccccc3F)nc3ccccc32)cc1`, the Potency result is “inactive”.

Turning to `Cc1ccc(-c2[nH]ncc2/C=N/n2c(COc3ccccc3)nc3ccccc3c2=O)cc1`, the Potency was 39.8 µM (active).

Regarding `CN(Cc1ccccc1OCCO)CC1CCCN(CCc2ccc(Cl)cc2)C1` (stereo not given), the Potency result is “inactive”. `COc1ccc(-c2nc3ccccc3c(=O)n2CCOc2c(C)cccc2C)cc1`: the Potency entry was “inactive”. Next, `COc1ccc(-c2cc(-c3ccc(N)cc3)nc(N)c2C#N)cc1OC`: “inactive”; `Cc1ccc(C(=O)OCC(=O)NCCc2ccccc2)cc1C`: “inactive”. Turning to `CC(C)C[C@H](NC(=O)c1[nH]cnc1C(=O)N[C@@H](C)C(=O)OC(C)(C)C)C(=O)OC(C)(C)C`, the Potency is 35.5 µM (active). `Cc1ccc(C(C)NC(=O)C23CC4CC(CC(C4)C2)C3)cc1` (stereo not given): the Potency entry was “inactive”. Next, `O=C(/C=C\Nc1ccccc1Br)c1ccc2c(c1)OCO2`: “inactive”; `CCOC(=O)C1CCCN(CC(=O)Nc2nc(-c3ccccc3)cs2)C1` (stereo not given): “inactive”. As for `Cc1ccc(-n2cc(CNCCCN3CCCC3=O)c(-c3ccc(F)cc3)n2)cc1`, the Potency is 25.1 µM (active). As to `CCc1ccc(/C=C2\Oc3c(ccc(O)c3CN3CCN(CCO)CC3)C2=O)cc1`, the Potency entry was “inactive”. As for `CCCCn1c(N)c(N(CC)C(=O)c2cc(OC)cc(OC)c2)c(=O)[nH]c1=O`, the entry is “inactive”; as for `O=C(Cn1ncc(Cl)c(Cl)c1=O)N1CCOCC1`, 39.8 µM (active); as for `CC(C)(C)c1ccc(C(=O)NNc2ncccc2-n2cccc2)cc1`, “inactive”. Regarding `O=C(/C=C/Sc1ccccc1)c1ccc(Cl)cc1`, the Potency is 11.2 µM (active).

`NC(=O)N/N=C\c1cc(Br)ccc1O`: the Potency result was “inactive”. Next, `COC(=O)c1ccc(-c2sc3nc(N4CCOCC4)c4c(c3c2N)CCCC4)o1`: “inactive”; `CCCCn1c(NC(C)=O)c(C#N)c2nc3ccccc3nc21`: “inactive”. `COc1ccc(/C=C2\C(=O)N(c3c(Cl)cc(Cl)cc3Cl)N=C2NC(=O)c2cccc([N+](=O)[O-])c2)cc1`: the Potency was 22.4 µM (active). Next, `Nc1ccc(N=Nc2ccc(O)cc2)c(N)n1`: 21.2 µM (active); `Cc1cc(N2CCN(C)CC2)nc2ccc(NC(S)=NCCN3CCc4ccccc4C3)cc12`: 28.2 µM (active). With `CNc1ccc(Br)cc(C(=O)/C=C/c2cccc(OC)c2)c1=O`, the Potency was 28.2 µM (active). Take `COc1ccc(CCNC(=O)C(=O)NCc2ccc(Cl)cc2)cc1OC`: the Potency entry is “inactive”. Next, `CCc1cc(=O)oc2c3c(c(Cl)cc12)OCN(Cc1cccc(OC)c1)C3`: “inactive”; `O=C(CN1C(=O)NC2(CCOc3ccccc32)C1=O)Nc1ccc(F)c(F)c1F` (stereo not given): “inactive”; `Cc1cc(N2CCN(C)CC2)nc2ccc(NC(=O)Nc3ccccc3)cc12`: 17.8 µM (active). On to `N#CC(=C(O)COC(=O)CCC1CCCCC1)c1nc2ccccc2[nH]1`, for which the Potency is 39.8 µM (active). Turning to `O=C(CN(C(=O)CCC(=O)Nc1nccs1)c1ccccc1F)NCc1ccc(F)cc1`, the Potency result was “inactive”. As to `CCc1nc2ccc(C(=O)Nc3ccc(OC)c(OC)c3)cn2c1N(C)CCC(C)C`, the Potency is 31.6 µM (active). `O=C(c1ccccc1Cl)N1N=C(c2cccs2)CC1c1cccc(O)c1` (stereo not given): the Potency entry was “inactive”. For `CC(C)C(=O)NC(Nc1cc(C(F)(F)F)ccc1Cl)C(Cl)(Cl)Cl` (stereo not given), the Potency entry is “inactive”. As to `NC(COCc1ccccc1)c1csc(NC(=O)Nc2cccc(C(F)(F)F)c2)n1` (stereo not given), the Potency is 39.8 µM (active).

Turning to `COc1ccc(C2C3=C(CCCC3=O)N(CC(=O)O)C3=C2C(=O)CCC3)cc1Br`, the Potency entry is “inactive”. As for `Cc1ccc2[nH]c(SCC(=O)Nc3ccc(C(N)=O)cc3)nc2c1`, the entry is “inactive”; as for `CCOCCCn1/c(=N/C(=O)c2cccnc2)c(C(=O)OCC)cc2c(=O)n3ccccc3nc21`, “inactive”; as for `COc1ccc(N(CC(=O)Nc2ccccc2Cl)S(=O)(=O)c2ccc(C)cc2)cc1OC`, “inactive”. Next, `CCOC(=O)c1cc2c(=O)n3ccccc3nc2n(CCCOC)/c1=N\C(=O)c1ccncc1`: “inactive”.

Turning to `COc1ccc(-n2c3nc4ccccc4nc3c3c(=N)oc(C)nc32)cc1`, the Potency entry is “inactive”. As for `Oc1ccc2c(c1)OCC1(O)Cc3cc(O)c(O)cc3C21` (stereo not given), the figure is 39.8 µM (active); as for `CCc1ccccc1N(CC(=O)NC(C)(C)CC)C(=O)CCC(=O)Nc1nccs1`, “inactive”; as for `Cc1sc(NC(=O)c2ccccc2)c(C(c2ccc(Cl)cc2)N2CCN(CCO)CC2)c1C` (stereo not given), 28.2 µM (active).

On to `CCc1nnc(NC(=O)CSc2nc3c(cc2C#N)CCC3)s1`, for which the Potency result was “inactive”.

In the case of `O=C(NCc1ccc(Cl)cc1)C1CCCN(C(=O)c2ccc(Cl)cc2)C1` (stereo not given), the Potency entry is “inactive”.

`O=C(Nc1ccccc1N1CCOCC1)c1cc(Br)c(Br)s1`: the Potency result is “inactive”. As to `O=S(=O)(Nc1cccc(-c2nc3cccnc3s2)c1)c1ccc2c(c1)CCCC2`, the Potency entry was “inactive”. With `COc1ccc(OC)c(/N=C/c2c(O)oc3ccccc3c2=O)c1`, the Potency result was “inactive”. Take `O=C(COc1ccc(S(=O)(=O)N2CCOCC2)cc1Cl)NCc1ccc2c(c1)OCO2`: the Potency result was “inactive”. Turning to `COc1ccc(C2C3=C(O)CC(C)(C)CC3=Nc3c2c(=O)[nH]c(=O)n3Cc2ccccc2)cc1OC` (stereo not given), the Potency result is “inactive”. Next, `Cc1c(O)ccc2c(CC(=O)N[C@@H](Cc3ccc(O)cc3)C(=O)O)cc(=O)oc12`: “inactive”; `CC[N+]1(C)CCC(O)(/C=C/c2ccccc2)C(C(=O)/C=C/c2ccccc2)C1` (stereo not given): 10.6 µM (active); `CCCCN(CC)CCNC(=O)c1cc2c(-c3ccc(Cl)cc3)nn(C)c2s1`: 39.8 µM (active). For `O=C(c1ccccc1)c1ccccc1N1C(=O)C=CC1=O`, the Potency was 23.8 µM (active). Consider `CCOc1cc(/C=N\NC(=O)Cc2ccccc2)ccc1OCC(=O)Nc1ccc(C)c(C)c1`, for which the Potency was 31.6 µM (active). As for `Cc1cccc(OCC2Cn3c(nc4c3c(=O)[nH]c(=O)n4C)O2)c1` (stereo not given), the entry is “inactive”; as for `COc1ccc(C)cc1NC(=O)C1CCCN1S(=O)(=O)c1ccccc1F` (stereo not given), “inactive”. On to `CCN(C(=O)COC(=O)CCC(=O)c1ccc(Cl)cc1)c1c(N)n(Cc2ccccc2)c(=O)[nH]c1=O`, for which the Potency result is “inactive”. Take `CC1CN(Cc2cc(=O)oc3cc(O)c(Cl)cc23)CC(C)O1` (stereo not given): the Potency entry is “inactive”.

In the case of `COc1cc(OC)c(-c2cc(C(=O)NCc3ccc(F)cc3)c3c(-c4ccccc4)[nH]nc3n2)cc1OC`, the Potency was 44.7 µM (active). Turning to `O=C(Cc1csc(Nc2nc(S)nc3ccccc23)n1)NCCCN1CCN(c2cccc(Cl)c2)CC1`, the Potency result was “inactive”. Consider `Cc1ccc(S(=O)(=O)N2C[C@@H](C)[C@]3(C2)[C@H](O)[C@H](OC(=O)Nc2cccs2)C[C@H]2C(=O)N(c4ccccc4)C(=O)[C@H]23)cc1`, for which the Potency was 35.5 µM (active). Consider `CCCCN(C(=O)CSc1nnc2ccccn12)c1c(N)n(Cc2ccccc2)c(=O)[nH]c1=O`, for which the Potency result was “inactive”. On to `CCOC(=O)Nc1c2ccccc2nc2ccccc12`, for which the Potency entry was “inactive”. Consider `Cc1cc(N/N=C/c2ccc([N+](=O)[O-])o2)nc2ccccc12`, for which the Potency result is “inactive”. As for `CC(=O)c1ccc(Nc2cc(C)nc3c(C)cc(C)cc23)cc1`, the figure is 29.9 µM (active).

For `Oc1c(Br)cc(Br)cc1/C=N\c1cccnc1`, the Potency result was “inactive”. As for `Cc1cccc(OCCn2cc(/C=N/NC(=O)c3ccncc3)c3ccccc32)c1`, the entry is “inactive”; as for `Cc1cccc(C)c1NC(=O)CN1C(=O)COc2ccccc21`, “inactive”; as for `COc1cccc(-c2sc3ccccc3c2-c2ccc(OCCN3CCCCC3)cc2)c1`, 28.2 µM (active). Take `CCOc1ccc(-c2nnc(SCC(=O)Nc3ccc4c(c3)c3ccccc3n4CC)n2N)cc1`: the Potency was 31.6 µM (active).

`COc1ccc(OC)c2sc(NC(=O)c3ccc(Cl)s3)nc12`: the Potency result was “inactive”. Next, `CC1CCN(c2nc(CN3CCCCC3)nc3scc(-c4ccccc4)c23)CC1`: 22.4 µM (active); `COc1ccc(C(CNC(=O)COc2c(C)cc(C)cc2C)N2CCOCC2)cc1` (stereo not given): “inactive”.

As for `COc1cc(/C=C2\SC(c3ccccc3)=NC2=O)cc(Cl)c1O`, the Potency entry is “inactive”.

Consider `O=c1oc2ccc(Br)cc2cc1S(=O)(=O)c1ccc(F)cc1`, for which the Potency entry is “inactive”. With `CCC(=O)c1ccc(/C=C/c2nc3ccccc3n2C)o1`, the Potency result is “inactive”. Consider `Cc1cc(C)n(-c2ccc(C(=O)N3CCC(CO)(Cc4ccccc4)CC3)cc2)n1`, for which the Potency result is “inactive”.

With `CN1CCc2c(sc(NC(=O)c3ccc(S(=O)(=O)N4CCCCCC4)cc3)c2C(N)=O)C1`, the Potency entry was “inactive”. For `Cc1ccc(S(=O)(=O)N2CCN(C(=O)CN3C(=O)c4ccc([N+](=O)[O-])cc4C3=O)CC2)cc1C`, the Potency entry was “inactive”. Consider `Cc1ccc(CN2CCSCC2)cc1`, for which the Potency result was “inactive”. Consider `Cc1nc2nc(-c3cccs3)cn2nc1C`, for which the Potency entry is “inactive”. For the molecule `COc1cc2c3nnc(-c4ccccc4)c-3cn(Cc3ccc(F)cc3)c2cc1OC`, the Potency result is “inactive”. As to `O=[N+]([O-])c1ccc(NN=C(Oc2ccccc2)c2ccc([N+](=O)[O-])cc2)cc1`, the Potency result is “inactive”.

Take `C/C(=N\Nc1ccc([N+](=O)[O-])cc1)c1cc2ccccc2o1`: the Potency result was “inactive”. Regarding `COCCCn1c(=N)c(C(=O)NCC2CCCO2)cc2c(=O)n3cc(C)ccc3nc21` (stereo not given), the Potency entry was “inactive”. As for `O=C(Nc1ccc2nc3n(c(=O)c2c1)CCCC3)c1cc([N+](=O)[O-])ccc1F`, the figure is 22.4 µM (active). With `CCN(CC)c1ccc2cc(S(=O)(=O)c3ccc(Cl)cc3)c(=O)oc2c1`, the Potency result is “inactive”.

With `N#C/C(=C/c1ccc(F)cc1)c1nnc(NC(=O)c2ccccc2)s1`, the Potency entry was “inactive”. Turning to `CCC(=O)N(CC)C1=C(O)C(=O)c2ccccc2C1=O`, the Potency result was “inactive”. `C#Cc1ccc(CN2CCC(Oc3cc(C(=O)NC4CC4)ccc3OC)CC2)cc1`: the Potency entry is “inactive”. As for `COc1cccc(Nc2nc(C(N)C3CCCCC3)cs2)n1` (stereo not given), the figure is 39.8 µM (active); as for `CCOc1ccc(NC(=O)CC(NC(C)=O)c2ccccc2)cc1S(=O)(=O)N1CCCC1` (stereo not given), “inactive”.

The values are drawn from ChEMBL document CHEMBL1201862, “PubChem BioAssay data set” (2004).
